Our source for the binding signal values is paper PMC11006913.

Common to all, as to experiment: PBM; 200 nM protein, PBS
Common to all, as to details: dsDNA, one strand shown

Assay [1] concerns the target HESX1 (Homo sapiens, UniProt Q9UBX0 95-180, R165K).
For assay [2], the target named is HOXB9 (Homo sapiens, UniProt P17482 171-250, T197M).
In assay [3] the target is HOXC9 (Homo sapiens, UniProt P31274 178-260, K195R).
The target in assay [4] is HOXA7 (Homo sapiens, UniProt P31268 116-202).
For assay [5], the target named is ALX4 (Homo sapiens, UniProt Q9H161 200-286).
The target of assay [6] is PRRX1 (Homo sapiens, UniProt P54821 80-166, F113S).
Assay [7] addresses HOXB6 (Homo sapiens, UniProt P17509 132-218, K202E).
In assay [8] the target is ALX4 (Homo sapiens, UniProt Q9H161 200-286, Q225E).
Assay [9] addresses HESX1 (Homo sapiens, UniProt Q9UBX0 95-180).
Assay [10] addresses HOXA2 (Homo sapiens, UniProt O43364 129-215, R185T).
Assay [11] concerns the target HOXB9 (Homo sapiens, UniProt P17482 171-250).
Assay [12] concerns the target MSX2 (Homo sapiens, UniProt P35548 130-214, R199I).
Assay [13] concerns the target ALX1 (Homo sapiens, UniProt Q15699 118-204, L144V).
Assay [14] has as its target HOXA2 (Homo sapiens, UniProt O43364 129-215, R185K).
The target of assay [15] is ALX1 (Homo sapiens, UniProt Q15699 118-204, L144R).
Assay [16] deals with MSX2 (Homo sapiens, UniProt P35548 130-214).
Assay [17] deals with PROP1 (Homo sapiens, UniProt O75360 56-141).
Assay [18] concerns the target HESX1 (Homo sapiens, UniProt Q9UBX0 95-180, R109Q).
Assay [19] addresses PROP1 (Homo sapiens, UniProt O75360 56-141, R99H).
The target in another assay is ALX3 (Homo sapiens, UniProt O95076 139-225, L168Q).
Assay [20] has as its target HESX1 (Homo sapiens, UniProt Q9UBX0 95-180, P111T).
In assay [21] the target is HOXB9 (Homo sapiens, UniProt P17482 171-250, R186Q).
The target of assay [22] is PROP1 (Homo sapiens, UniProt O75360 56-141, F88S).
Assay [23] deals with MSX2 (Homo sapiens, UniProt P35548 130-214, F161Y).
Assay [24] concerns the target HESX1 (Homo sapiens, UniProt Q9UBX0 95-180, F115L).
Assay [25] concerns the target HOXA2 (Homo sapiens, UniProt O43364 129-215, Y150S).
The target in assay [26] is HOXA7 (Homo sapiens, UniProt P31268 116-202, W177C).
Assay [27] deals with PRRX1 (Homo sapiens, UniProt P54821 80-166).
For assay [28], the target named is HOXA2 (Homo sapiens, UniProt O43364 129-215).
For assay [29], the target named is HOXB6 (Homo sapiens, UniProt P17509 132-218).
The target of assay [30] is T1, VENTX (Homo sapiens, UniProt O95231 78-163, R121Q).
T1 sequence: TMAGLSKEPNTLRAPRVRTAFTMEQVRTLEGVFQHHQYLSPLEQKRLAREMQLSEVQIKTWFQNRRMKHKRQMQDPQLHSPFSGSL

The target in assay [31] is HOXA4 (Homo sapiens, UniProt Q00056 201-287, W262R).
The target of assay [32] is T2, VENTX (Homo sapiens, UniProt O95231 78-163).
T2 sequence: T1 sequence with Q44R

Assay [33] addresses T3, VENTX (Homo sapiens, UniProt O95231 78-163, Y115F).
T3 sequence: T1 sequence with Y38F, Q44R

The target in assay [34] is HOXA4 (Homo sapiens, UniProt Q00056 201-287, R217L).
Assay [35] concerns the target HOXA4 (Homo sapiens, UniProt Q00056 201-287).
Assay [36] concerns the target HOXA4 (Homo sapiens, UniProt Q00056 201-287, W262F).
The target in assay [37] is HOXC10 (Homo sapiens, UniProt Q9NYD6 254-340).
Assay [38] concerns the target HOXC9 (Homo sapiens, UniProt P31274 178-260).
The target in assay [39] is HOXC9 (Homo sapiens, UniProt P31274 178-260, R193K).
Assay [40] addresses HOXC10 (Homo sapiens, UniProt Q9NYD6 254-340, K271E).
Assay [41] concerns the target VAX1 (Homo sapiens, UniProt Q5SQQ9 86-172).
The target of assay [42] is HOXC9 (Homo sapiens, UniProt P31274 178-260, R222W).
For assay [43], the target named is VAX1 (Homo sapiens, UniProt Q5SQQ9 86-172, T142I).
Assay [44] addresses VAX1 (Homo sapiens, UniProt Q5SQQ9 86-172, K157R).

Substitutions are numbered along the chain they refer to.

Sequence of MSX2 (Homo sapiens, UniProt P35548 130-214) (P35548 130-214): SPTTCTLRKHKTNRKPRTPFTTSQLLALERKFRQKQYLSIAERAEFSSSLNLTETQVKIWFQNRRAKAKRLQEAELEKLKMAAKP
Sequence of HESX1 (Homo sapiens, UniProt Q9UBX0 95-180) (Q9UBX0 95-180): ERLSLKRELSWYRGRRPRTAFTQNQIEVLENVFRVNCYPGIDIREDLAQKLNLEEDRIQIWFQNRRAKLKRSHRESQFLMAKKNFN
Sequence of HESX1 (Homo sapiens, UniProt Q9UBX0 95-180, R165K) (Q9UBX0 95-180 R165K): as the sequence (Q9UBX0 95-180) above, with R71K counted along it
Sequence of HOXA7 (Homo sapiens, UniProt P31268 116-202, W177C) (P31268 116-202 W177C): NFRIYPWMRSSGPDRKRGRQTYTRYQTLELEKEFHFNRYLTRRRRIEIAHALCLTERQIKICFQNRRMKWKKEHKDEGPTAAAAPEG
Sequence of HESX1 (Homo sapiens, UniProt Q9UBX0 95-180, F115L) (Q9UBX0 95-180 F115L): as the sequence (Q9UBX0 95-180) above, with F21L counted along it
Sequence of HESX1 (Homo sapiens, UniProt Q9UBX0 95-180, R109Q) (Q9UBX0 95-180 R109Q): as the sequence (Q9UBX0 95-180) above, with R15Q counted along it
Sequence of MSX2 (Homo sapiens, UniProt P35548 130-214, R199I) (P35548 130-214 R199I): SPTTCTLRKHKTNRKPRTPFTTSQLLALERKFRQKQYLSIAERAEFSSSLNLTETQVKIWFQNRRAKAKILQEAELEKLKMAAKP
Sequence of HOXA7 (Homo sapiens, UniProt P31268 116-202) (P31268 116-202): as the sequence (P31268 116-202 W177C) above, with C62W counted along it
Sequence of HESX1 (Homo sapiens, UniProt Q9UBX0 95-180, P111T) (Q9UBX0 95-180 P111T): as the sequence (Q9UBX0 95-180) above, with P17T counted along it
Sequence of MSX2 (Homo sapiens, UniProt P35548 130-214, F161Y) (P35548 130-214 F161Y): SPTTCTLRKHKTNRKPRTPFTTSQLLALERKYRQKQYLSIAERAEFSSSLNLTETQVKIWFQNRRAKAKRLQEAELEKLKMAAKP
Sequence of HOXA2 (Homo sapiens, UniProt O43364 129-215, R185K) (O43364 129-215 R185K): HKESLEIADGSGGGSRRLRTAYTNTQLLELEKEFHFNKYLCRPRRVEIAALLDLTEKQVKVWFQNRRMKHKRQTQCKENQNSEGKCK
Sequence of HOXC9 (Homo sapiens, UniProt P31274 178-260, K195R) (P31274 178-260 K195R): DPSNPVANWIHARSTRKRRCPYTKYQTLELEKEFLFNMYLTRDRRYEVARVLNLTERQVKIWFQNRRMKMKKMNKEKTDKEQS
Sequence of HOXB6 (Homo sapiens, UniProt P17509 132-218) (P17509 132-218): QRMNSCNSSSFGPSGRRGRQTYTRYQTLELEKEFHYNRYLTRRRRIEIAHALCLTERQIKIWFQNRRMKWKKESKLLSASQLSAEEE
Sequence of HOXA2 (Homo sapiens, UniProt O43364 129-215, R185T) (O43364 129-215 R185T): as the sequence (O43364 129-215 R185K) above, with K57T counted along it
Sequence of HOXB6 (Homo sapiens, UniProt P17509 132-218, K202E) (P17509 132-218 K202E): as the sequence (P17509 132-218) above, with K71E counted along it
Sequence of HOXA2 (Homo sapiens, UniProt O43364 129-215, Y150S) (O43364 129-215 Y150S): as the sequence (O43364 129-215 R185K) above, with Y22S, K57R counted along it
Sequence of HOXA2 (Homo sapiens, UniProt O43364 129-215) (O43364 129-215): as the sequence (O43364 129-215 R185K) above, with K57R counted along it
Sequence of PROP1 (Homo sapiens, UniProt O75360 56-141, R99H) (O75360 56-141 R99H): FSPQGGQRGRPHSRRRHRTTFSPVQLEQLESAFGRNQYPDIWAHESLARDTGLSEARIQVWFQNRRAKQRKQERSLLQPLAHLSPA
Sequence of HOXC10 (Homo sapiens, UniProt Q9NYD6 254-340) (Q9NYD6 254-340): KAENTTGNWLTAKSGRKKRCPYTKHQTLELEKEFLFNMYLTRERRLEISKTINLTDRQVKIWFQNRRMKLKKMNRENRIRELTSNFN
Sequence of ALX4 (Homo sapiens, UniProt Q9H161 200-286, Q225E) (Q9H161 200-286 Q225E): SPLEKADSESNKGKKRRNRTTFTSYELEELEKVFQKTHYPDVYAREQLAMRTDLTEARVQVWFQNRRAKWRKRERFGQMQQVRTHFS
Sequence of VAX1 (Homo sapiens, UniProt Q5SQQ9 86-172, K157R) (Q5SQQ9 86-172 K157R): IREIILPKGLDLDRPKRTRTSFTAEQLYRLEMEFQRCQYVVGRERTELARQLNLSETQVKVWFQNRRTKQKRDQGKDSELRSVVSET
Sequence of HOXC10 (Homo sapiens, UniProt Q9NYD6 254-340, K271E) (Q9NYD6 254-340 K271E): as the sequence (Q9NYD6 254-340) above, with K18E counted along it
Sequence of HOXC9 (Homo sapiens, UniProt P31274 178-260, R222W) (P31274 178-260 R222W): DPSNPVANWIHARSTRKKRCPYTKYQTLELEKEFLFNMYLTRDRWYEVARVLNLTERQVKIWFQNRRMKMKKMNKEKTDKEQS
Sequence of PROP1 (Homo sapiens, UniProt O75360 56-141, F88S) (O75360 56-141 F88S): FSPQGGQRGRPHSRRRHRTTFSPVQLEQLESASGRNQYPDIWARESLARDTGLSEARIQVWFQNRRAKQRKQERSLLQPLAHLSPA
Sequence of ALX4 (Homo sapiens, UniProt Q9H161 200-286) (Q9H161 200-286): as the sequence (Q9H161 200-286 Q225E) above, with E26Q counted along it
Sequence of HOXA4 (Homo sapiens, UniProt Q00056 201-287) (Q00056 201-287): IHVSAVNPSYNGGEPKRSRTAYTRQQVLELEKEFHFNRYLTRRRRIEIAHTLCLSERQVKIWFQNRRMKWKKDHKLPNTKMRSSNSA
Sequence of HOXB9 (Homo sapiens, UniProt P17482 171-250) (P17482 171-250): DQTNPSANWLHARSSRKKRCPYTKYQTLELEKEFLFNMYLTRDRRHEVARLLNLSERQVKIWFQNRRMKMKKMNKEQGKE
Sequence of VAX1 (Homo sapiens, UniProt Q5SQQ9 86-172, T142I) (Q5SQQ9 86-172 T142I): as the sequence (Q5SQQ9 86-172 K157R) above, with T57I, R72K counted along it
Sequence of HOXB9 (Homo sapiens, UniProt P17482 171-250, T197M) (P17482 171-250 T197M): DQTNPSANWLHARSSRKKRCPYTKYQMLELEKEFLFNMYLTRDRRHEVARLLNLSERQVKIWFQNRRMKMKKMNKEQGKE
Sequence of ALX3 (O95076 139-225 L168Q): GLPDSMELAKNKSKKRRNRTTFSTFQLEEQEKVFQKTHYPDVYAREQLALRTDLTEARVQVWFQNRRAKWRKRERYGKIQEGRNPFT
Sequence of HOXA4 (Homo sapiens, UniProt Q00056 201-287, W262R) (Q00056 201-287 W262R): as the sequence (Q00056 201-287) above, with W62R counted along it
Sequence of PRRX1 (Homo sapiens, UniProt P54821 80-166, F113S) (P54821 80-166 F113S): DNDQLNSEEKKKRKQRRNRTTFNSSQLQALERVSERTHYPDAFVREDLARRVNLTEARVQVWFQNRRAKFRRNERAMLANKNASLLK
Sequence of VAX1 (Homo sapiens, UniProt Q5SQQ9 86-172) (Q5SQQ9 86-172): as the sequence (Q5SQQ9 86-172 K157R) above, with R72K counted along it
Sequence of HOXC9 (Homo sapiens, UniProt P31274 178-260) (P31274 178-260): as the sequence (P31274 178-260 R222W) above, with W45R counted along it
Sequence of ALX1 (Homo sapiens, UniProt Q15699 118-204, L144V) (Q15699 118-204 L144V): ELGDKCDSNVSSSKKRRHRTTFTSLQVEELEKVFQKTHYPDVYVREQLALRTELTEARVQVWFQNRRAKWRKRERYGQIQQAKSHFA
Sequence of PRRX1 (Homo sapiens, UniProt P54821 80-166) (P54821 80-166): as the sequence (P54821 80-166 F113S) above, with S34F counted along it
Sequence of HOXC9 (Homo sapiens, UniProt P31274 178-260, R193K) (P31274 178-260 R193K): as the sequence (P31274 178-260 R222W) above, with R16K, W45R counted along it
Sequence of HOXA4 (Homo sapiens, UniProt Q00056 201-287, R217L) (Q00056 201-287 R217L): as the sequence (Q00056 201-287) above, with R17L counted along it
Sequence of HOXA4 (Homo sapiens, UniProt Q00056 201-287, W262F) (Q00056 201-287 W262F): as the sequence (Q00056 201-287) above, with W62F counted along it
Sequence of ALX1 (Homo sapiens, UniProt Q15699 118-204, L144R) (Q15699 118-204 L144R): as the sequence (Q15699 118-204 L144V) above, with V27R counted along it
Sequence of HOXB9 (Homo sapiens, UniProt P17482 171-250, R186Q) (P17482 171-250 R186Q): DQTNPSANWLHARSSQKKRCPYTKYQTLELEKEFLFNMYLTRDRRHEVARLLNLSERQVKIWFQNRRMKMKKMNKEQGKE
Sequence of PROP1 (Homo sapiens, UniProt O75360 56-141) (O75360 56-141): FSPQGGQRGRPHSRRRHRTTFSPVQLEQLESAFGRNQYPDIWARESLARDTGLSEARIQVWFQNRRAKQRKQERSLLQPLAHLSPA

Take ATAATTGC: the binding signal with HESX1 [1] was 12.2 upbm affinity estimate (log intensity, higher = more binding, comparable within an allelic series); with HOXB9 [2] it was 10.2 upbm affinity estimate (log intensity, higher = more binding, comparable within an allelic series); in the assay with HOXC9 [3], 12.6 upbm affinity estimate (log intensity, higher = more binding, comparable within an allelic series); with HOXA7 [4] it was 11.5 upbm affinity estimate (log intensity, higher = more binding, comparable within an allelic series); in the assay with ALX4 [5] it was 13.6 upbm affinity estimate (log intensity, higher = more binding, comparable within an allelic series); in the assay with PRRX1 [6] it was 11.1 upbm affinity estimate (log intensity, higher = more binding, comparable within an allelic series). Moreover, the binding signal with HOXB6 [7] is 9.97 upbm affinity estimate (log intensity, higher = more binding, comparable within an allelic series); in the assay with ALX4 [8] it was 12.7 upbm affinity estimate (log intensity, higher = more binding, comparable within an allelic series); with HESX1 [9] it was 12.4 upbm affinity estimate (log intensity, higher = more binding, comparable within an allelic series); with HOXA2 [10], 12.4 upbm affinity estimate (log intensity, higher = more binding, comparable within an allelic series); in the assay with HOXB9 [11] it was 11.7 upbm affinity estimate (log intensity, higher = more binding, comparable within an allelic series); with MSX2 [12], 12.9 upbm affinity estimate (log intensity, higher = more binding, comparable within an allelic series). The binding signal was 11.4 upbm affinity estimate (log intensity, higher = more binding, comparable within an allelic series) with ALX1 [13]; 13.2 upbm affinity estimate (log intensity, higher = more binding, comparable within an allelic series) with HOXA2 [14]; 11.1 upbm affinity estimate (log intensity, higher = more binding, comparable within an allelic series) in the assay with ALX1 [15]; 14 upbm affinity estimate (log intensity, higher = more binding, comparable within an allelic series) in the assay with MSX2 [16]; 11.1 upbm affinity estimate (log intensity, higher = more binding, comparable within an allelic series) with PROP1 [17]; 8.36 upbm affinity estimate (log intensity, higher = more binding, comparable within an allelic series) in the assay with HESX1 [18]. In addition, the binding signal is 10.9 upbm affinity estimate (log intensity, higher = more binding, comparable within an allelic series) with PROP1 [19]; 10.3 upbm affinity estimate (log intensity, higher = more binding, comparable within an allelic series) with ALX3; 10.6 upbm affinity estimate (log intensity, higher = more binding, comparable within an allelic series) with HESX1 [20]; 11.5 upbm affinity estimate (log intensity, higher = more binding, comparable within an allelic series) in the assay with HOXB9 [21]; 7.6 upbm affinity estimate (log intensity, higher = more binding, comparable within an allelic series) in the assay with PROP1 [22]; 13.6 upbm affinity estimate (log intensity, higher = more binding, comparable within an allelic series) with MSX2 [23]. Moreover, the binding signal with HESX1 [24] is 7.74 upbm affinity estimate (log intensity, higher = more binding, comparable within an allelic series); in the assay with HOXA2 [25], 10.8 upbm affinity estimate (log intensity, higher = more binding, comparable within an allelic series); with HOXA7 [26] it was 8.84 upbm affinity estimate (log intensity, higher = more binding, comparable within an allelic series); in the assay with PRRX1 [27] it was 13.2 upbm affinity estimate (log intensity, higher = more binding, comparable within an allelic series); in the assay with HOXA2 [28] it was 12.2 upbm affinity estimate (log intensity, higher = more binding, comparable within an allelic series); with HOXB6 [29], 12 upbm affinity estimate (log intensity, higher = more binding, comparable within an allelic series).

In the case of CCTAGCTC, the binding signal was 6.41 upbm affinity estimate (log intensity, higher = more binding, comparable within an allelic series) in the assay with HESX1 [1]; 8.35 upbm affinity estimate (log intensity, higher = more binding, comparable within an allelic series) with VENTX [30]; 9.86 upbm affinity estimate (log intensity, higher = more binding, comparable within an allelic series) in the assay with HOXA4 [31]; 8.47 upbm affinity estimate (log intensity, higher = more binding, comparable within an allelic series) with VENTX [32]; 8.59 upbm affinity estimate (log intensity, higher = more binding, comparable within an allelic series) in the assay with HOXA7 [4]; 8.28 upbm affinity estimate (log intensity, higher = more binding, comparable within an allelic series) in the assay with VENTX [33]. For the same sequence, the binding signal with HESX1 [9] is 6.56 upbm affinity estimate (log intensity, higher = more binding, comparable within an allelic series); in the assay with HOXA4 [34], 9.83 upbm affinity estimate (log intensity, higher = more binding, comparable within an allelic series); in the assay with HOXA4 [35], 9.82 upbm affinity estimate (log intensity, higher = more binding, comparable within an allelic series); with HESX1 [18] it was 6.57 upbm affinity estimate (log intensity, higher = more binding, comparable within an allelic series); in the assay with HESX1 [20], 6.46 upbm affinity estimate (log intensity, higher = more binding, comparable within an allelic series); with HESX1 [24] it was 6.62 upbm affinity estimate (log intensity, higher = more binding, comparable within an allelic series). Further, the binding signal is 8.42 upbm affinity estimate (log intensity, higher = more binding, comparable within an allelic series) with HOXA7 [26] and 9.87 upbm affinity estimate (log intensity, higher = more binding, comparable within an allelic series) with HOXA4 [36].

Turning to CGCAATTA, the binding signal with HESX1 [1] was 11.6 upbm affinity estimate (log intensity, higher = more binding, comparable within an allelic series); with HOXA7 [4] it was 11.2 upbm affinity estimate (log intensity, higher = more binding, comparable within an allelic series); with VENTX [33], 11.4 upbm affinity estimate (log intensity, higher = more binding, comparable within an allelic series); with HOXB6 [7], 9.82 upbm affinity estimate (log intensity, higher = more binding, comparable within an allelic series); with HESX1 [9], 11.8 upbm affinity estimate (log intensity, higher = more binding, comparable within an allelic series); in the assay with HOXA2 [10], 12.4 upbm affinity estimate (log intensity, higher = more binding, comparable within an allelic series). Also, the binding signal with MSX2 [12] is 12.6 upbm affinity estimate (log intensity, higher = more binding, comparable within an allelic series); in the assay with HOXA2 [14], 13.1 upbm affinity estimate (log intensity, higher = more binding, comparable within an allelic series); with MSX2 [16] it was 13.7 upbm affinity estimate (log intensity, higher = more binding, comparable within an allelic series); with HESX1 [18], 8.21 upbm affinity estimate (log intensity, higher = more binding, comparable within an allelic series); in the assay with HESX1 [20] it was 10.1 upbm affinity estimate (log intensity, higher = more binding, comparable within an allelic series); in the assay with MSX2 [23], 13.4 upbm affinity estimate (log intensity, higher = more binding, comparable within an allelic series). The binding signal with HESX1 [24] was 7.22 upbm affinity estimate (log intensity, higher = more binding, comparable within an allelic series); in the assay with HOXA2 [25] it was 10.7 upbm affinity estimate (log intensity, higher = more binding, comparable within an allelic series); with HOXA7 [26] it was 8.67 upbm affinity estimate (log intensity, higher = more binding, comparable within an allelic series); with HOXA2 [28], 12.1 upbm affinity estimate (log intensity, higher = more binding, comparable within an allelic series); in the assay with HOXB6 [29] it was 11.7 upbm affinity estimate (log intensity, higher = more binding, comparable within an allelic series).

As for CCAGCGCA, the binding signal in the assay with HESX1 [1] is 6.46 upbm affinity estimate (log intensity, higher = more binding, comparable within an allelic series); with HOXC9 [3], 9.45 upbm affinity estimate (log intensity, higher = more binding, comparable within an allelic series); with HOXC10 [37], 10 upbm affinity estimate (log intensity, higher = more binding, comparable within an allelic series); in the assay with HESX1 [9], 6.4 upbm affinity estimate (log intensity, higher = more binding, comparable within an allelic series); with HOXC9 [38], 9.65 upbm affinity estimate (log intensity, higher = more binding, comparable within an allelic series); with MSX2 [12], 9.46 upbm affinity estimate (log intensity, higher = more binding, comparable within an allelic series). Also, the binding signal is 9.5 upbm affinity estimate (log intensity, higher = more binding, comparable within an allelic series) with HOXC9 [39]; 10 upbm affinity estimate (log intensity, higher = more binding, comparable within an allelic series) with HOXC10 [40]; 9.44 upbm affinity estimate (log intensity, higher = more binding, comparable within an allelic series) in the assay with MSX2 [16]; 6.49 upbm affinity estimate (log intensity, higher = more binding, comparable within an allelic series) in the assay with HESX1 [18]; 7.28 upbm affinity estimate (log intensity, higher = more binding, comparable within an allelic series) with VAX1 [41]; 6.38 upbm affinity estimate (log intensity, higher = more binding, comparable within an allelic series) with HESX1 [20]. The binding signal with HOXC9 [42] was 9.6 upbm affinity estimate (log intensity, higher = more binding, comparable within an allelic series); with MSX2 [23], 9.44 upbm affinity estimate (log intensity, higher = more binding, comparable within an allelic series); with HESX1 [24], 6.38 upbm affinity estimate (log intensity, higher = more binding, comparable within an allelic series); with VAX1 [43], 7.16 upbm affinity estimate (log intensity, higher = more binding, comparable within an allelic series); with VAX1 [44], 7.39 upbm affinity estimate (log intensity, higher = more binding, comparable within an allelic series).
